Measured values reported in PubChem BioAssay (NCATS).
Records with an inconclusive call do not appear. Active and inactive are the calls of the source. Unless noted, calls follow the shape of the dose curve; as a rule, active = well fitted curve in either direction with a large enough effect (not every such curve was filed as active); inconclusive = small, poorly fitted or top-dose-only effect, or another doubt; inactive = flat fitted curve, though single readings scatter.

What was measured:
[1] = molecular target: Lysosomal acid glucosylceramidase (Homo sapiens) (UniProt P04062); experiment: Glucocerebrosidase-p2 (AID 348; in the data active = potency below about 10 µM; also: potency is read from the fitted curve at half-maximal effect); settings: purified GBA, blue fluorogenic substrate, 40 min
Outline: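 Normal human glucocerebrosidase (0.2 nM) with blue fluorogenic substrate (80 uM final) in citrate/phosphate pH 5.9 with 10mM sodium taurocholate, 0.01% tween-20; 40 min RT, NaOH/glycine stop; fluorescence Ex 365/Em 440; AC50 from a titration from 0.6 nM upwards.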

[2] = AP1 Signaling Pathway (AID 357); settings: ME-180 AP-1-bla reporter, EGF-induced, beta-lactamase ratio, 5 h; at 7.69 µM (top of the series) unless noted;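 also: ME-180 reporter cells stimulated with EGF at its EC50 level; % is scaled to controls: 0 for no effect and ±100 for the full control effect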
Outline: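 Read-out was the 460nm/530nm emission ratio (excitation 405nm) after CCF4 loading for 2.5 hours at room temperature. Cells carried an AP-1-driven beta-lactamase reporter, were stimulated with EC50 EGF plus compound for 5 hours, and AC50 values came from titrations.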

[3] = molecular target: Cytochrome P450 1A2 (Homo sapiens) (UniProt P05177); experiment: p450-cyp1a2 (AID 410; calls by dose curve; also: potency is read from the fitted curve at half-maximal effect;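 as to activity change, negative = inhibition: -100% = full effect of reference inhibitor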); settings: recombinant CYP1A2, luciferin-ME demethylation, luminescence; series mostly up to 11.4 µM
Outline: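 20nM CYP1A2, 100uM Luciferin-ME (=Km), 100mM KPO4; cpd 10 min RT; +NADPH regen, 60 min RT; stop/detect 20 min; luminescence. Normalized to furafylline 57 uM = full inhibition.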

[4] = NFAT Signaling Pathway (AID 444); settings: Jurkat NFAT-bla M1, carbachol, beta-lactamase ratio, 5 h; at 7.69 µM (top of the series) unless noted;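 also: carbachol stimulus at about its EC50 of 1 µM final; % is scaled to controls: 0 for no effect and ±100 for the full control effect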
Outline: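 Read-out: CCF4 FRET ratio (460 nm/530 nm) after 1 h RT dye loading, used for %activity and AC50 from titration series. Cells: Jurkat NFAT-β-lactamase/M1 line, treated with compound plus 1 uM carbachol for 5 h, 37 °C.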

[5] = Stat Signaling Pathway (AID 446); settings: ME-180 (cervical carcinoma) SIE beta-lactamase reporter, IL-6 stimulated, 5 h; at 7.69 µM (top of the series) unless noted;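 also: ME-180 cervical cancer cells given 40 pM IL-6 alongside compound; SIE-controlled beta-lactamase reporter measured as 460/530 nm FRET emission ratio; % is scaled to controls: 0 for no effect and ±100 for the full control effect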
Outline: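 Overnight-plated ME-180 cells bearing a STAT Inducible Element beta-lactamase reporter; 5 h co-exposure to compound and 40 pM IL-6; values normalized to 300 pM IL-6 and 125 nM JAK inhibitor controls.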

[6] = molecular target: Glucocorticoid receptor (Homo sapiens) (UniProt P04150); experiment: GR-GFP Redistribution (AID 450;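 active = compounds whose dose series gives a full or clear partial fitted curve of increased nuclear translocation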; also: potency is read from the fitted curve at half-maximal effect); settings: U2OS GR-GFP nuclear translocation, laser cytometry, 2 h
[7] = molecular target: Glucocorticoid receptor (Homo sapiens) (UniProt P04150); experiment: GR-EFC Redistribution (AID 451; calls by dose curve; also: potency is read from the fitted curve at half-maximal effect); settings: CHO-K1 GR-EFC translocation, beta-gal luminescence, 2 h
Outline: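 Translocation of GR-ED fusion to nuclear EA restores b-gal, read by luminescence after 1 h room-temperature detection. Engineered CHO-K1 biosensor cells, 1,000/well, exposed 2 h at 37 C to titrations up to 46 uM final.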

[8] = molecular target: Mitogen-activated protein kinase 10 (Mus musculus) (UniProt Q61831); experiment: JNK3 AlphaScreen Assay (AID 530); settings: JNK3 lysate, c-Jun phosphorylation; series mostly up to 11.4 µM;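 also: kinase came from lysate of stimulated human HepG2 cells; signal reports phosphorylation of biotinylated GST-cJun 1-79 at Ser73 with 10 µM ATP; % is scaled to controls: 0 for no effect and ±100 for the full control effect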
Outline: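 Kinase buffer: 20 mM Tris-HCl pH 7.6, 10 mM MgCl2, 1 mM DTT, 0.1 mM Na3VO4, 0.01% Tween-20; ATP 10 uM. Substrate biotin-GST-cJun(1-79), enzyme from activated HepG2 lysates. Detection by Ser73 phospho-antibody AlphaScreen.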

[9] = molecular target: 3',5'-cyclic-AMP phosphodiesterase 4B (Homo sapiens) (UniProt Q07343); experiment: qHTS Assay for Inhibitors of PDE-IV (AID 607; active = well fitted activation curve with a large enough effect in the main read-out, with a control signal flat, not every such curve was filed as active; also: % of control where 0% means no effect); settings: HEK293 ACTOne CNG channel cells, membrane potential fluorescence; series mostly up to 22.9 µM
Outline: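 Live HEK293 cells with a modified cyclic nucleotide-gated (CNG) channel report intracellular cAMP via membrane-potential dye fluorescence (ex 535/em 590 nm). Endogenous PDE-IV was targeted. Compounds were tested at up to 22.9 uM final; RO 20-1724 100 uM served as control.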

Chain of Cytochrome P450 1A2 (Homo sapiens) (P05177 whole entry, looked up): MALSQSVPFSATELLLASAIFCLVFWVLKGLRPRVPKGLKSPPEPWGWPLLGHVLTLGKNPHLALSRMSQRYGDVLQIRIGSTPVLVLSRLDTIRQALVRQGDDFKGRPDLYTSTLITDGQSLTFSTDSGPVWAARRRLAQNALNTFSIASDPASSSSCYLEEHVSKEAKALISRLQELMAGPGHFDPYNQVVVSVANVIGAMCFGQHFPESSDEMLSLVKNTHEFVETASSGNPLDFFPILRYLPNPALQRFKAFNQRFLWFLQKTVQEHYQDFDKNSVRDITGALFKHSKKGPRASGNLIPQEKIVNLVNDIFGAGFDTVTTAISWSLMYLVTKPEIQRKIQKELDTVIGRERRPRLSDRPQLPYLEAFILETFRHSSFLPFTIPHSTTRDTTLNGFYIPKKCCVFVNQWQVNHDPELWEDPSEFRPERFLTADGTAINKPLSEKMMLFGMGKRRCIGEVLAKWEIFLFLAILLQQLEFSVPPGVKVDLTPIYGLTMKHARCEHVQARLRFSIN
Chain of Lysosomal acid glucosylceramidase (Homo sapiens) (P04062 whole entry, looked up): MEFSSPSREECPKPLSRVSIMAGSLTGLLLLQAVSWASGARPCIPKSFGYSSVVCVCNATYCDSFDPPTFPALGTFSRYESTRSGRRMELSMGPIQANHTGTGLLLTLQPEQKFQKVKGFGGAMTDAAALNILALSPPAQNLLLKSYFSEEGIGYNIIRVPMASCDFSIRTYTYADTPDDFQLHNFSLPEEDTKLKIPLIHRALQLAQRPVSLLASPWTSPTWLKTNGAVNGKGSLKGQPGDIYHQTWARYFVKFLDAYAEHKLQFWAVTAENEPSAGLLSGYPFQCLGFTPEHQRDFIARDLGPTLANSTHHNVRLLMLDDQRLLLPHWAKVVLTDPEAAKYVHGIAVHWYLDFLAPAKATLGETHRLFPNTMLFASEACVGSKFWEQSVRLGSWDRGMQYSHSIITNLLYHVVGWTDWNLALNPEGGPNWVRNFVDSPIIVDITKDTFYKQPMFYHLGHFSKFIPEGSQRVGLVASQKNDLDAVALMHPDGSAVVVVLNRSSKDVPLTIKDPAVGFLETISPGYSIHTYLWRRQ
Chain of Glucocorticoid receptor (Homo sapiens) (P04150 whole entry, looked up, the tested form may be a part): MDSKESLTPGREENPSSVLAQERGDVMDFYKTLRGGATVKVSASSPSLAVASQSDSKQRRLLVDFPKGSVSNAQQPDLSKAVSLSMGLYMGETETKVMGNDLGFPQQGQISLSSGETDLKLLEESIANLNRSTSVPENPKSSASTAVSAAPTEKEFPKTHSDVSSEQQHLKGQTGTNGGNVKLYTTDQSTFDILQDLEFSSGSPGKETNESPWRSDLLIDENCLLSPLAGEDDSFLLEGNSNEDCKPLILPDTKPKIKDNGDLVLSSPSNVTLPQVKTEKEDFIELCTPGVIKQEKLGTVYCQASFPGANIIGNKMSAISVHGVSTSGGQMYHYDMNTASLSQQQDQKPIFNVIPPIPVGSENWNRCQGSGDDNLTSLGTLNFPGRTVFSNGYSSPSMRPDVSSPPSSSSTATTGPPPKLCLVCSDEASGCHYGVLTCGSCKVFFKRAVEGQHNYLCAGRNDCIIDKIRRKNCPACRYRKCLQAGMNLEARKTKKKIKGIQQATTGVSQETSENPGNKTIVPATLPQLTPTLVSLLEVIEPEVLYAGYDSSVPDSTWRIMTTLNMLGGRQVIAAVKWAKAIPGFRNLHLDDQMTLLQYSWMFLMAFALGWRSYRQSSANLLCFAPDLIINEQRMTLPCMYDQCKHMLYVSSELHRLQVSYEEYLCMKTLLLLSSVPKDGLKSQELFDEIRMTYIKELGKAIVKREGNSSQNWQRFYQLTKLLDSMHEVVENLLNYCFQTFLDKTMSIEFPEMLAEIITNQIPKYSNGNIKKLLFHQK
Chain of 3',5'-cyclic-AMP phosphodiesterase 4B (Homo sapiens) (Q07343 whole entry, looked up): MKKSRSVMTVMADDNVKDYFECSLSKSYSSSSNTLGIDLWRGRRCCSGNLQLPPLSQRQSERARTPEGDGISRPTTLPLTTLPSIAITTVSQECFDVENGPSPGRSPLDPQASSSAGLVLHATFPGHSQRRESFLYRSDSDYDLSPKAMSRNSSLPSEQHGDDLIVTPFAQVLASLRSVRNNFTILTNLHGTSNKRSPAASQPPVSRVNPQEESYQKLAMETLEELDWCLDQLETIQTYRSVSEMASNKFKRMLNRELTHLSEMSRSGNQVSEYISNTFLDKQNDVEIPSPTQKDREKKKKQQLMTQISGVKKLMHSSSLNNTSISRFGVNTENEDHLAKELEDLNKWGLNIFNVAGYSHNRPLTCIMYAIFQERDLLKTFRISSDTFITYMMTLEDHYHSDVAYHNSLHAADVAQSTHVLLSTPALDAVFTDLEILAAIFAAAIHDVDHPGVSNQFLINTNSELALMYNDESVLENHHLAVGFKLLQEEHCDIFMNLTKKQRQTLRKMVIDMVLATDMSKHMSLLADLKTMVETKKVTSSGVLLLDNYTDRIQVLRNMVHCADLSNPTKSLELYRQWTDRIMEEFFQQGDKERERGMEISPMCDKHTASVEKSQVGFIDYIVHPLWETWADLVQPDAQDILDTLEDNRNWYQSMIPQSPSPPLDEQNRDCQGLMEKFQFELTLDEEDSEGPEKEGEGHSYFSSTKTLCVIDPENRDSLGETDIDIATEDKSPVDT

CC(C)(CC(=O)Nc1ccccc1)C(=O)O
inactive: Potency [1] > 11.4 µM | activity change, negative = inhibition [2] -3.37% | Potency [3] | activity change, negative = inhibition [4] -4.05% | activity, negative = inhibition [5] 2.37% | Potency [6] > 46 µM | Potency [7] > 9.22 µM | Potency [8] | Potency [9]

O=[N+]([O-])c1ccc2ncccc2c1CCc1c([N+](=O)[O-])ccc2ncccc12
active: Potency [3] 3.16 µM
inactive: Potency [1] > 11.4 µM | activity change, negative = inhibition [2] 1.48% | activity change, negative = inhibition [4] 17.8% | activity, negative = inhibition [5] 5.88% | Potency [6] > 46 µM | Potency [7] > 9.22 µM | Potency [8] | Potency [9]

Cc1ccc(S(=O)(=O)N=Nc2c(O)[nH]c3cc(O)c(C(=O)O)cc23)cc1
inactive: Potency [1] > 11.4 µM | activity change, negative = inhibition [2] -1.74% | activity change, negative = inhibition [3] -15.8% [at 2.29 µM] | activity change, negative = inhibition [4] 7.79% | activity, negative = inhibition [5] 0.979% | Potency [6] > 46 µM | Potency [7] > 9.22 µM | Potency [8] | Potency [9]

CC[C@@H](CS(=O)(=O)O)[N+](=O)[O-]
inactive: Potency [1] > 11.4 µM | activity change, negative = inhibition [2] 7.92% | Potency [3] | activity change, negative = inhibition [4] 19.9% | activity, negative = inhibition [5] 10.6% | Potency [6] > 46 µM | Potency [7] > 9.22 µM | Potency [8] | Potency [9]

O=C(O)/C=C(/C(=O)O)[C@]12CCN3CC4=CCO[C@@H]5CC(=O)N[C@@H]1[C@H]5[C@H]4C[C@H]32
inactive: Potency [1] > 11.4 µM | activity change, negative = inhibition [2] 9.14% | activity change, negative = inhibition [3] -15% [at 2.29 µM] | activity change, negative = inhibition [4] -1.3% | activity, negative = inhibition [5] -7.59% | Potency [6] > 46 µM | Potency [7] > 9.22 µM | Potency [8] | Potency [9]

O=C(O)CCCCn1ccc(=O)[nH]c1=O
inactive: Potency [1] > 11.4 µM | activity change, negative = inhibition [2] 9.63% | Potency [3] | activity change, negative = inhibition [4] -9.32% | activity, negative = inhibition [5] 4.56% | Potency [6] > 46 µM | Potency [7] > 9.22 µM | Potency [8] | Potency [9]

O=S1(=O)N[C@H]2CC[C@@H]3NS(=O)(=O)N[C@H]4CC[C@H](N1)N4S(=O)(=O)N23
inactive: Potency [1] > 11.4 µM | activity change, negative = inhibition [2] -14.2% | Potency [3] | activity change, negative = inhibition [4] 23.9% | activity, negative = inhibition [5] -2.8% | Potency [6] > 46 µM | Potency [7] > 9.22 µM | Potency [8] | Potency [9]

O=C(O)c1ccc(C(=O)Nc2cccc3ccccc23)c(C(=O)O)c1
inactive: Potency [1] > 11.4 µM | activity change, negative = inhibition [2] 4.87% | activity change, negative = inhibition [3] -6.2% [at 2.29 µM] | activity change, negative = inhibition [4] 5.96% | activity, negative = inhibition [5] 0.708% | Potency [6] > 46 µM | Potency [7] > 9.22 µM | Potency [8] | Potency [9]

Cc1c(C(=O)O)nc(/C=C\C(=O)O)[nH]c1=O
inactive: Potency [1] > 11.4 µM | activity change, negative = inhibition [2] 11.1% | Potency [3] | activity change, negative = inhibition [4] 3.17% | activity, negative = inhibition [5] 21.1% | Potency [6] > 46 µM | Potency [7] > 9.22 µM | Potency [8] | Potency [9]

NNC(=O)[C@@H](O)[C@H](O)[C@H](O)CO
inactive: Potency [1] > 11.4 µM | activity change, negative = inhibition [2] 2.85% | Potency [3] | activity change, negative = inhibition [4] 10.5% | activity, negative = inhibition [5] 2.62% | Potency [6] > 46 µM | Potency [7] > 9.22 µM | Potency [8] | Potency [9]

O=C1[C@@H]2[C@@H]3C=C[C@H]([C@@H]2C(=O)N1CN1CCSCC1)[C@@H]1[C@@H]2C(=O)N(CN4CCSCC4)C(=O)[C@@H]2[C@H]31
inactive: Potency [1] > 11.4 µM | activity change, negative = inhibition [2] 11.7% | Potency [3] | activity change, negative = inhibition [4] 5.4% | activity, negative = inhibition [5] -1.73% | Potency [6] > 46 µM | Potency [7] > 9.22 µM | Potency [8] | Potency [9]

Cc1cc(C)nc(SCCc2cccc[n+]2C)n1
inactive: Potency [1] > 11.4 µM | activity change, negative = inhibition [2] -4.14% | activity change, negative = inhibition [3] -18.6% [at 2.29 µM] | activity change, negative = inhibition [4] -24.4% | activity, negative = inhibition [5] 6.72% | Potency [6] > 46 µM | Potency [7] > 9.22 µM | Potency [8] | Potency [9]

Nc1cc(C(=O)O)[nH]c(=O)n1
inactive: Potency [1] > 11.4 µM | activity change, negative = inhibition [2] 3.6% | Potency [3] | activity change, negative = inhibition [4] 8.92% | activity, negative = inhibition [5] 13.8% | Potency [6] > 46 µM | Potency [7] > 9.22 µM | Potency [8] | Potency [9]

Cn1c(=O)c2[nH]c([C@@H]3CC(=O)C[C@H](c4nc5c([nH]4)c(=O)n(C)c(=O)n5C)N3)nc2n(C)c1=O
inactive: Potency [1] > 11.4 µM | activity change, negative = inhibition [2] 3.07% | activity change, negative = inhibition [3] -18.2% [at 2.29 µM] | activity change, negative = inhibition [4] 19% | activity, negative = inhibition [5] 6.09% | Potency [6] > 46 µM | Potency [7] > 9.22 µM | Potency [8] | Potency [9]

O=NN(Cc1ccc(Cl)cc1)[C@@H](C(=O)O)c1ccccc1
inactive: Potency [1] > 11.4 µM | activity change, negative = inhibition [2] 15.1% | activity change, negative = inhibition [4] -4.59% | activity, negative = inhibition [5] 0.591% | Potency [6] > 46 µM | Potency [7] > 9.22 µM | Potency [8] | Potency [9]
active: Potency [3] 5.01 µM

CN(C)S(=O)(=O)c1nc(Cl)c2[nH]cnc2n1
inactive: Potency [1] > 11.4 µM | activity change, negative = inhibition [2] 1.09% | Potency [3] | activity change, negative = inhibition [4] 17.4% | activity, negative = inhibition [5] -1.44% | Potency [6] > 46 µM | Potency [7] > 9.22 µM | Potency [8] | Potency [9]

O=C(O)C12CC3(C(=O)O)CC(C(=O)O)(CC(C(=O)O)(C1)C3=O)C2=O
inactive: Potency [1] > 11.4 µM | activity change, negative = inhibition [2] -2.38% | activity change, negative = inhibition [3] -4.3% [at 2.29 µM] | activity change, negative = inhibition [4] 6.84% | activity, negative = inhibition [5] 4.13% | Potency [6] > 46 µM | Potency [7] > 9.22 µM | Potency [8] | Potency [9]
